# Screening results as filed in PubChem.
# TDP1 cell CPT: growth inhibition of DT40 Tdp1-/-;hTDP1 cells with camptothecin (screen for TDP1 inhibitors); chicken DT40 Tdp1-/-;hTDP1 cells + 20 nM CPT, ATP luminescence, 48 h; hit rate 12% among 420,000; Potency, µM (highest dose often 46.2 µM), for the others: at the highest dose activity change, negative = growth inhibition, usual class: inhibitors; AID 686979; further: potency means the concentration at half of the fitted maximal effect; on the % scale 0 is the no-effect control and ±100 the full control effect; nearly all actives have a fitted effect of over 55% in size
#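 Chicken DT40 Tdp1-/- cells stably complemented with human TDP1 were seeded at 400 cells/well in medium containing 20 nM camptothecin, exposed to pin-transferred compounds, and grown at 37 °C for at least 48 hr. Viability was read as ATP luminescence.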
# TGFb inhibitor: inhibitors of TGF-b signaling; HepG2 CAGA-GFP TGF-b/SMAD3 reporter, GFP fluorescence, 18 h; TGF-beta stimulated, 500 pg/mL final; Potency, µM (doses to about 46.1 µM), without a hit: at the top dose activity, negative = inhibition, usual class: inhibitors; hit rate 1.2% among 410,000; further: potency means the concentration at half of the fitted maximal effect; on the % scale 0 is the no-effect control and ±100 the full control effect; nearly all actives have a fitted effect of over 65% in size
#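 Inhibition was scored as loss of TGF-beta-induced (500 pg/mL final, 18 hours, 37 degrees C) GFP in HEPG2 cells carrying a CAGA-GFP reporter, in DMEM with 1% FBS. Well GFP was summed per cell; Activity was normalised to unstimulated and stimulated DMSO wells, then concentration-response fitting.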
# TDP1 inh: blocks human tyrosyl-DNA phosphodiesterase 1 | Q9NUW8 | recombinant TDP1, AlphaScreen DNA substrate cleavage | Potency, µM (highest dose often 130 µM), without a hit: at the highest dose activity change, negative = inhibition, hits mostly inhibitors | hit rate 0.28% among 350,000 | AID 485290; further: potency means the concentration at half of the fitted maximal effect; on the % scale 0 is the no-effect control and ±100 the full control effect; nearly all actives have a fitted effect of over 40% in size
# Target sequence (Q9NUW8 whole entry, looked up): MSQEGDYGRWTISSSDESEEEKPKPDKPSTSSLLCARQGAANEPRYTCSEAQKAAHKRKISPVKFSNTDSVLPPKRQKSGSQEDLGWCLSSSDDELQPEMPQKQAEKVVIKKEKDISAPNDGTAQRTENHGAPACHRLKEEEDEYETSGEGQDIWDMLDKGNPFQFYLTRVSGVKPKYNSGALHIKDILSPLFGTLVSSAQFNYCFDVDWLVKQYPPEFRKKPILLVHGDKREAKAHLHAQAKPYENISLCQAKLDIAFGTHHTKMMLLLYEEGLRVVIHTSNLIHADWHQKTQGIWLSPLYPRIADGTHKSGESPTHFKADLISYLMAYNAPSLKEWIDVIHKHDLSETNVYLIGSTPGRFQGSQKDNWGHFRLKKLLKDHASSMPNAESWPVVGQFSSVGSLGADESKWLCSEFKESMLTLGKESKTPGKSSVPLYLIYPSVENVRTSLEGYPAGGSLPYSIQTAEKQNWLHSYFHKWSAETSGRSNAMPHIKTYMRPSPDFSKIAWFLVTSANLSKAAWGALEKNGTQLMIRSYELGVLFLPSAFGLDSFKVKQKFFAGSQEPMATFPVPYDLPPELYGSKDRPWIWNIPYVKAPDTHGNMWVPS
#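 Tdp1 1 nM final; 15 min RT w/ cpd; substrate 15 nM, 5 min; beads 10 ug/ml, 10 min; AlphaScreen read. Neg ctrl: no enzyme.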
# TDP1 cell noCPT: qHTS for Inhibitors of human tyrosyl-DNA phosphodiesterase 1 (TDP1): qHTS in cells in absence of CPT | DT40 Tdp1-/- hTDP1 cells, no CPT, ATP luminescence, 48 h | Potency, µM (doses to about 46.2 µM), for the others: at the highest dose activity change, negative = growth inhibition, most hits filed as inhibitors | hit rate 15% among 420,000 | AID 686978, 2013; further: potency means the concentration at half of the fitted maximal effect; on the % scale 0 is the no-effect control and ±100 the full control effect; nearly all actives have a fitted effect of over 55% in size
#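 Stably hTDP1-transfected Tdp1-null chicken DT40 cells were treated with library compounds minus camptothecin and grown for at least 48 hr at 37 °C, after which cellular ATP was quantified by luminescence.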
# HepG2 viability: counter-screen for TGF-b inhibitors: cytotoxicity in HepG2 cells. HepG2 CAGA-GFP viability, ATP luminescence, 18 h. Potency, µM (doses to about 46.1 µM), without a hit: at the top dose activity change, negative = cytotoxicity, most hits filed as cytotoxic. hit rate 0.76% among 410,000. AID 588856; further: potency means the concentration at half of the fitted maximal effect
#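 HepG2 CAGA-GFP cells (1000/well, DMEM with 1% FBS) received compound, then TGF-beta at 500 pg/mL final, and were incubated 18 hours at 37 degrees C. Viability was read by CellTiter-Glo luminescence. Media-only wells were set as complete cell-killing and DMSO as no toxicity.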
# IL-1B inflam inh: inhibitors of inflammasome signaling (IL-1 beta secretion). THP-1 LPS/ATP IL-1B secretion, AlphaLISA, 16 h; active compounds read low. activity change, % at 57.5 µM. hit rate 4.7% among 360,000; in the data active means activity change below about -50%; inconclusive means mostly about -30% to -49%; further: on the % scale 0 is the no-effect control and ±100 the full control effect
#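 THP-1 cells pretreated 1 hr with compounds (up to 57.5 uM final), then stimulated with LPS (250 ng/mL final) plus ATP (1.25 mM final); secreted IL-1B measured by AlphaLISA after 16 hr, decreased signal indicating inhibition.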
# Numbers without * were called inactive; ? = inconclusive; / = no result given; [ ] = another dose, or the depositor's remark. Sampled rows, rich in hits. Any-hit rate of the full collection: about 18%. Unless noted, the call rests on the fitted dose curve; in most records, active means well fitted curve in the direction sought with a large enough effect; inconclusive means small, poorly fitted or top-dose-only effect, or another doubt; inactive means no such curve, though single readings can be large; an effect the other way counts as inactive or inconclusive.
SMILES,TDP1 cell CPT,TGFb inhibitor,TDP1 inh,TDP1 cell noCPT,HepG2 viability,IL-1B inflam inh
COc1cnc(-c2ccccn2)nc1Sc1cccc(Cl)c1,1.3µM*,4.2%,4.8%,1.3µM*,-19.0%,-8.5
CN(C)CCNS(=O)(=O)c1ccc(N2CCN(c3ccc(F)cc3)CC2)c([N+](=O)[O-])c1,13µM*,0.0%,8.2%,13µM*,-45.7%,-73.5*
COCCCN(C(=O)c1cc(-c2ccco2)nc2ccccc12)c1c(N)n(Cc2ccccc2)c(=O)[nH]c1=O,-0.8%,-1.0%,/,-0.6%,2.4%,0.4
CCOc1cc(C(=O)Nc2ccc(-c3nc4ccccc4s3)cc2Cl)cc(OCC)c1OCC,?,21.8%,6.4%,23.1µM*,3.1%,/
CCN(CC)C1CCN(C(=O)c2cnn(-c3ncc4c(n3)-c3ccccc3CCC4)c2COC)C1 (configuration not stated),24.3%[9.04 µM],/,/,-8.3%,/,/
c1cncc(-c2nc(NCc3ccc4c(c3)OCO4)c3ccccc3n2)c1,?,?,5.0%,20.6µM*,-31.1%,-4.9
Cc1ccc2oc(=O)n(Cc3ccccc3OC(C)C)c2c1,?,-15.3%,-3.3%,14.6µM*,-0.9%,28.1
CCOc1ccc(OCCC(=O)OCC(=O)NNC(=O)c2ccccc2)cc1,0.2%,-16.8%,-4.5%,-11.4%,-3.4%,-2.2
Cc1nc2cccnc2n1C1CCN(S(=O)(=O)N(C)C)CC1,3.7%,3.4%,5.3%,?,-17.4%,/
N#C/C(=C\c1ccc(-c2ccc(S(=O)(=O)N3CCOCC3)cc2)o1)C(=O)NC1CC1,11.6µM*,-29.3%,6.8%,20.6µM*,2.6%,-1.7
COc1ccc(C(CNc2nc(-c3cccnc3)nc3ccccc23)N(C)C)cc1 (configuration not stated),?,-14.6%,11.1%,?,-19.9%,-82.2*
Oc1cccc(NC(=S)N=Nc2c(O)[nH]c3ccccc23)c1,?,?,9.8%,13µM*,-6.9%,13.9
COc1ccc(N2C=C3C(=O)C(C)(OC(=O)C4CCCC4)C(=O)C=C3C=C2c2ccsc2)cc1 (configuration not stated),/,/,7.2%[21 µM],/,/,/
COc1cc(CNc2cccc3[nH]c(C(F)(F)F)nc23)cc(OC)c1,23.1µM*,12.6µM*,/,25.9µM*,-46.4%,41.1
Cc1cccc(C)c1NC(=O)C1(C)CSCC(=O)N1CCc1ccccc1 (configuration not stated),?,/,/,6.3%,/,5.3
CCn1cc(C(=O)N2CCc3ccccc32)c(=O)c2cc(S(=O)(=O)N3CC(C)CC(C)C3)ccc21 (configuration not stated),14.6µM*,0.0%,2.6%,?,-33.9%,-8.6
Cc1ccc(-n2c(SCC(=O)Nc3ccc4c(c3)OCCO4)nc3c([nH]c4ccccc43)c2=O)cc1,?,1.7%,8.8%,?,8.1%,/
CSc1ccc(CNc2ncc(-c3cccc([N+](=O)[O-])c3)n2C)cc1,16.4µM*,?,/,23.1µM*,-42.1%,?
CC(=O)Nc1ccc(SC[C@H](Cc2ccccc2)N2CC[C@@H](N)CCC2=O)cc1,-25.4%,15.6%,/,0.126µM*,-10.7%,/
Cn1cc(Br)c(-c2cccc(NC(=O)CCC(=O)O)c2)n1,14.4%,15.2%,0.0%,14.8%,7.9%,5.4
Cc1cccc(N2CCN(C(=O)CNC(=O)C3CCCCC3)CC2)c1C,18.4µM*,2.3%,0.0%,?,2.9%,3.5
OCC[C@@H]1C[C@@H](O)[C@H](O)[C@]2(CCc3ccccc3O2)O1,?,18.3%,/,-16.3%,-6.2%,14.6
CCn1c(=N)n(CC(O)COc2ccc(C)cc2)c2ccccc21 (configuration not stated),11.6µM*,2.8%,0.0%,16.4µM*,-13.7%,/
OCCCN1CCN(CCOc2ccccc2-c2ccccc2)CC1,1.0%,1.0%,7.9%,?,-20.7%,-16.9
COC(=O)c1ccc(CNC(=O)CC[C@H]2O[C@@H](n3cc(C)c(=O)[nH]c3=O)C[C@@H]2O)cc1,9.2%,-1.5%,/,4.5%,4.2%,6.1
SMILES,TDP1 cell CPT,TGFb inhibitor,TDP1 inh,TDP1 cell noCPT,HepG2 viability,IL-1B inflam inh
Cc1cc(C)cc(NS(=O)(=O)c2ccc3c(c2)c(=O)n(C)c(=O)n3C)c1,1.84µM*,-17.7%,4.5%,2.06µM*,-45.6%,-67.5*
COc1cccc(/C=N/N2CCN(C3c4ccccc4-c4ccccc43)CC2)c1O,?,2.7%,6.0%,16.4µM*,5.1%,-6.4
CCOC(=O)c1ccc(Nc2ncnc3ccc(C)cc23)cc1,-20.8%,9.1%,1.9%,?,-19.3%,7.8
O=C(NC1CCCC1)C(c1cccnc1)N(Cc1ccccc1)C(=O)c1csnn1 (configuration not stated),3.3%,8.3%,7.0%,-1.8%,1.6%,3.1
O=C(NCC1CCCO1)c1ccc2c(c1)N(Cc1ccccc1)C(=O)CS2=O (configuration not stated),14.6µM*,-3.3%,?,?,-14.1%,-7.7
CCOC(=O)c1cc(-c2ccc(/C=C3/C(=O)N(c4ccc(C(=O)O)cc4)N=C3C)o2)ccc1Cl,?,-22.9%,/,14.6µM*,-8.3%,10.6
O=C(Nc1ccccc1)C1Cc2c(-c3ccccc3Oc3ccccc3)ccnc2O1 (configuration not stated),?,12.4%,/,?,-2.0%,-56.8*
COc1ccc(S(=O)(=O)N2CCN(C(=O)c3cc(-c4ccc(Br)cc4)n[nH]3)CC2)cc1OC,9.2µM*,?,3.2%,7.31µM*,-7.2%,/
O=C(NCCS(=O)(=O)N1CCN(c2ccc(F)cc2)CC1)c1cc(=O)c2ccccc2o1,?,6.5%,3.0%,?,1.3%,/
